Laboratory results as given in the supplement of paper PMC10127200.
Counter-ions that a name gives are not always drawn.

Assays:
Assay in all cases: Euclidean distance of Cell Painting phenotypic profile (signed KS, 77 features) to DMSO centroid (dimensionless distance); higher = stronger phenotypic change vs DMSO (phenoactivity)
Settings in all cases: 48 h; 5 or 10 uM (library dependent)
[1] = test system: 786-O
How it was run: (§1)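 Five cancer lines and a healthy fibroblast line received library compounds at 10 or 5 uM (library-dependent, 0.1% DMSO final) for 48 h. Stained cells were imaged confocally at 20X (9 fields/well). Harmony extracted 77 features, each scored as a signed Kolmogorov-Smirnov statistic against same-plate vehicle wells. Profiles were plate-position corrected, correlation-weighted and replicate-averaged at the top dose. Phenoactivity is the Euclidean distance from each profile to the median vehicle profile.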

[2] = test system: A549
How it was run: as §1

[3] = test system: DU145
How it was run: as §1

[4] = test system: FB
How it was run: as §1

[5] = test system: HEPG2
How it was run: as §1

[6] = test system: OVCAR4
How it was run: as §1

SMILES	Euclidean distance [1]	Euclidean distance [2]	Euclidean distance [3]	Euclidean distance [4]	Euclidean distance [5]	Euclidean distance [6]
O=C/C=C/c1ccccc1 [Cinnamaldehyde]	1	0.658	0.988	0.954	1.14	0.848
CN(C)Cc1c[nH]c2ccccc12 [Gramine]	1.2	0.885	1.29	0.772	0.674	1.45
CC(=O)Nc1ccc(Cc2ccc(NC(C)=O)cc2)cc1	1.08	2.27	0.674	0.9	0.667	1.25
COC[C@H]1OC(=O)c2coc3c2[C@@]1(C)C1=C(C3=O)[C@@H]2CCC(=O)[C@@]2(C)C[C@H]1OC(C)=O [Wortmannin]	1.37	1.06	1.2	2.24	0.655	1.14
CCOC(=O)c1cncn1[C@H](C)c1ccccc1 [Etomidate]	2.62	1.77	2.36	2.6	1.08	1.9
C[C@]12CC[C@@H]3c4ccc(OC(=O)N(CCCl)CCCl)cc4CC[C@H]3[C@@H]1CC[C@@H]2OP(=O)(O)O [Estramustine phosphate sodium]	1.21	0.586	0.548	0.917	0.766	0.779
O=C1CCC[C@@H]2[C@H]3CCCN4CCC[C@@H](CN12)[C@@H]34 [(+)-Matrine]	1	0.876	0.902	1.03	0.874	0.759
CN1CCc2cc3c(cc2C1C1OC(=O)c2c1ccc1c2OCO1)OCO3 (single isomer, unassigned; (+)) [(+)-Bicuculline]	1.27	0.94	0.878	0.836	0.778	1.48
COc1cc2c(cc1OC)C1CC(=O)C(CC(C)C)CN1CC2 (centres undefined) [Tetrabenazine (Xenazine)]	0.961	1.86	0.948	1.12	1.74	1.45
C=CC(=O)N[C@H]1C=C(C)c2c(-c3cnc4ccccc4c3)c3c(N)ncnc3n2C1	1.49	1.6	–	1.95	1.26	1.39
COc1cc2c(cc1OC)[C@@]13CCN4CC5=CCO[C@H]6CC(=O)N2[C@H]1[C@H]6[C@H]5C[C@H]43 [Brucine sulfate salt hydrate]	1.36	0.862	0.987	1.47	0.722	0.846
COC1=C[C@@H]2[C@@H]3Cc4ccc(OC)c(O)c4[C@]2(CCN3C)CC1=O [Sinomenine]	0.934	0.651	–	0.89	0.668	0.854
COc1cc(C)[nH]c(=O)c1CNC(=O)c1c(C)n([C@H](C)C2CCN(CC(F)(F)F)CC2)c2ccccc12	1.35	1.09	–	1.42	0.588	0.987
CC[C@@]1(O)C(=O)OCc2c1cc1n(c2=O)Cc2cc3ccccc3nc2-1 [Camptothecin]	3.86	3.88	–	4.14	2.87	3.96
COc1ccc(C(CN(C)C)C2(O)CCCCC2)cc1 (centres undefined) [Venlafaxine]	0.992	0.49	–	0.691	0.558	1.02
CCC1(c2cccc(O)c2)CCCCN(C)C1 (centres undefined) [Meptazinol HCl]	1.46	1.09	0.6	0.726	0.404	0.921
S=C=NCc1ccccc1 [Benzyl isothiocyanate]	4.42	2.5	3.41	2.02	3.28	1.82
CN1C(=O)CCS(=O)(=O)C1c1ccc(Cl)cc1 (centres undefined) [Chlormezanone]	1.52	0.681	–	0.695	0.59	1.23
CCCCCCCCC(=O)NCc1ccc(O)c(OC)c1 [Nonivamide]	1.37	0.987	–	0.925	0.607	1.31
O=c1cccc2n1C[C@@H]1CNC[C@H]2C1 [Cytisine]	1.35	0.65	–	1.05	1.09	2.07

SMILES	Euclidean distance [1]	Euclidean distance [2]	Euclidean distance [3]	Euclidean distance [4]	Euclidean distance [5]	Euclidean distance [6]
CC(CCc1ccccc1)NC(C)C(O)c1ccc(O)cc1 (centres undefined) [Nylidrin Hydrochloride]	1.45	1.2	1.38	1.11	1.29	1.34
O=C(CC1NCCCC1O)Cn1cnc2cc(Br)c(Cl)cc2c1=O (centres undefined) [Halofuginone]	3.67	3.22	–	3.62	3.81	3.65
C[C@]12CCC(=O)C(O)=C1CC[C@@H]1[C@@H]2CC[C@]2(C)C(=O)CC[C@@H]12 [Formestane]	1.02	0.913	–	1.08	0.763	0.703
C[C@]12CC[C@H]3[C@@H](CC[C@@]45O[C@@H]4C(O)=C(C#N)C[C@]35C)[C@@H]1CC[C@@H]2O [Trilostane]	1.94	1.35	–	0.851	1.01	1.12
CC(C)[C@]12O[C@H]1[C@@H]1O[C@]13[C@]1(O[C@H]1C[C@H]1C4=C(CC[C@@]13C)C(=O)OC4)[C@@H]2O [Triptolide (PG490)]	3.96	3.27	3.16	4.12	2.73	3.81
CN1CCCCC1Cn1cc(C(=O)c2cc([N+](=O)[O-])ccc2I)c2ccccc21 (centres undefined)	0.823	1.18	1.02	1.47	–	1.19
C[C@]12CC[C@H](O)CC1=CC[C@@H]1[C@@H]2CC[C@]2(C)C(=O)CC[C@@H]12 [Dehydroepiandrosterone (DHEA)]	0.908	0.827	1.46	1.11	1.12	1.16
COc1ccc(CN2CCNCC2)c(OC)c1OC [Trimetazidine dihydrochloride]	0.784	0.96	0.805	0.719	0.412	1.08
CCN1C[C@]2(OC(=O)c3ccccc3NC(C)=O)CC[C@H](OC)[C@@]34[C@@H]2C[C@@H]([C@@H]13)[C@@]1(O)C[C@H](OC)[C@H]2C[C@@H]4[C@]1(O)[C@H]2OC [Lappaconitine]	0.914	0.59	–	1.1	0.579	1.35
Cl[TeH]1(Cl)(Cl)OCCO1.N	1.48	1.83	2.01	1.31	1.27	2.09
CO[C@]12C[C@@H](COC(=O)c3cncc(Br)c3)CN(C)[C@@H]1Cc1cn(C)c3cccc2c13 [Nicergoline]	1.37	0.701	–	0.963	0.72	0.762
CC[C@@]1(O)C[C@H](O[C@H]2C[C@H](N(C)C)[C@H](O)[C@H](C)O2)c2c(cc3c(c2O)C(=O)c2c(O)cccc2C3=O)[C@H]1C(=O)OC [Aclacinomycin]	2.61	3.27	3.54	3.61	3.76	3.12
C[C@@H]1O[C@@H](O[C@H]2C[C@@H](O)[C@]3(CO)[C@H]4[C@H](O)C[C@]5(C)[C@@H](C6=CC(=O)OC6)CC[C@]5(O)[C@@H]4CC[C@]3(O)C2)[C@H](O)[C@H](O)[C@H]1O [Ouabain]	6.72	6.03	6.56	4.56	3.34	7.06
Cc1cccc(C)c1NC(=O)CN1CCCC1=O [Nefiracetam]	1.15	0.499	–	0.708	1.11	1.2
O=C(O)c1nn(Cc2ccc(Cl)cc2Cl)c2ccccc12 [Lonidamine]	0.877	1.12	–	1.09	0.957	1.52
N#C[C@H](O[C@@H]1O[C@H](C(=O)O)[C@@H](O)[C@H](O)[C@H]1O)c1ccccc1 [Laetrile]	0.989	0.766	–	0.899	0.702	1.45
CC(=O)c1c(O)cc(C)oc1=O [Sodium dehydroacetate]	0.865	0.572	–	0.998	0.348	0.896
COc1ccc(C(=O)N2CCCC2=O)cc1 [Aniracetam]	0.962	1.09	–	1.01	0.635	1.07
C=CC[C@]1(O)CC[C@H]2[C@@H]3CCC4=CC(=O)CCC4=C3C=C[C@@]21C [Altrenogest]	1.11	2.59	–	1.16	0.983	1.02
